# Legend:
# Assay in all cases: SPOT peptide array binding signal intensity (averaged, normalized) (arbitrary units (background-subtracted, floor 0; scale differs between SH3 domains)); higher = stronger binding of the SH3 domain to the peptide
# AgAbp1 = molecular target: AgAbp1
# How it was run: (§1)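 SH3 domains from four yeast species were expressed as GST fusions in E. coli BL21(DE3) and purified on glutathione Sepharose. Each was incubated at 10 μg/ml overnight at 4°C in TBS-based blocking buffer on cellulose membranes bearing synthetic 15-mer peptides, in which serines replaced cysteines. Bound protein was detected with anti-GST antibody, an HRP anti-mouse secondary and luminol, then imaged and quantified with Genespotter. The binding signal is the normalized, background-subtracted spot intensity averaged over replicates, in arbitrary units that are not the same from one domain to another.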
# AgBbc1 = molecular target: AgBbc1
# How it was run: as §1
# AgBem1-D1 = molecular target: AgBem1-D1
# How it was run: as §1
# AgBzz1-D1 = molecular target: AgBzz1-D1
# How it was run: as §1
# AgBzz1-D2 = molecular target: AgBzz1-D2
# How it was run: as §1
# AgCyk3 = molecular target: AgCyk3
# How it was run: as §1
# AgFus1 = molecular target: AgFus1
# How it was run: as §1
# AgHof1 = molecular target: AgHof1
# How it was run: as §1
# AgHse1 = molecular target: AgHse1
# How it was run: as §1
# AgLsb1 = molecular target: AgLsb1
# How it was run: as §1
# AgLsb4 = molecular target: AgLsb4
# How it was run: as §1
# AgMyo5 = molecular target: AgMyo5
# How it was run: as §1
# AgNbp2 = molecular target: AgNbp2
# How it was run: as §1
# AgRvs167 = molecular target: AgRvs167
# How it was run: as §1
# AgSho1 = molecular target: AgSho1
# How it was run: as §1
# AgSla1-D1-D2 = molecular target: AgSla1-D1-D2
# How it was run: as §1
# AgSla1-D3 = molecular target: AgSla1-D3
# How it was run: as §1
# CaAbp1-D1 = molecular target: CaAbp1-D1
# How it was run: as §1
# CaAbp1-D2 = molecular target: CaAbp1-D2
# How it was run: as §1
# CaBbc1 = molecular target: CaBbc1
# How it was run: as §1
# CaBem1-D1 = molecular target: CaBem1-D1
# How it was run: as §1
# CaBzz1-D1 = molecular target: CaBzz1-D1
# How it was run: as §1
# CaBzz1-D2 = molecular target: CaBzz1-D2
# How it was run: as §1
# CaCyk3 = molecular target: CaCyk3
# How it was run: as §1
# CaFus1 = molecular target: CaFus1
# How it was run: as §1
# CaHof1 = molecular target: CaHof1
# How it was run: as §1
# CaHse1 = molecular target: CaHse1
# How it was run: as §1
# CaLsb1 = molecular target: CaLsb1
# How it was run: as §1
# CaLsb4 = molecular target: CaLsb4
# How it was run: as §1
# CaMyo5 = molecular target: CaMyo5
# How it was run: as §1
# CaNbp2 = molecular target: CaNbp2
# How it was run: as §1
# CaRvs167 = molecular target: CaRvs167
# How it was run: as §1
# CaRvs167-3 = molecular target: CaRvs167-3
# How it was run: as §1
# CaSho1 = molecular target: CaSho1
# How it was run: as §1
# CaSla1-D1-D2 = molecular target: CaSla1-D1-D2
# How it was run: as §1
# CaSla1-D3 = molecular target: CaSla1-D3
# How it was run: as §1
# ScAbp1 = molecular target: ScAbp1
# How it was run: as §1
# ScBbc1 = molecular target: ScBbc1
# How it was run: as §1
# ScBem1-D1 = molecular target: ScBem1-D1
# How it was run: as §1
# ScBzz1-D1 = molecular target: ScBzz1-D1
# How it was run: as §1
# ScBzz1-D2 = molecular target: ScBzz1-D2
# How it was run: as §1
# ScCyk3 = molecular target: ScCyk3
# How it was run: as §1
# ScFus1 = molecular target: ScFus1
# How it was run: as §1
# ScHof1 = molecular target: ScHof1
# How it was run: as §1
# ScHse1 = molecular target: ScHse1
# How it was run: as §1
# ScLsb1 = molecular target: ScLsb1
# How it was run: as §1
# ScLsb2 = molecular target: ScLsb2
# How it was run: as §1
# ScLsb3 = molecular target: ScLsb3
# How it was run: as §1
# ScLsb4 = molecular target: ScLsb4
# How it was run: as §1
# ScMyo3 = molecular target: ScMyo3
# How it was run: as §1
# ScMyo5 = molecular target: ScMyo5
# How it was run: as §1
# ScNbp2 = molecular target: ScNbp2
# How it was run: as §1
# ScPex13 = molecular target: ScPex13
# How it was run: as §1
# ScRvs167 = molecular target: ScRvs167
# How it was run: as §1
# ScSho1 = molecular target: ScSho1
# How it was run: as §1
# ScSla1-D1-D2 = molecular target: ScSla1-D1-D2
# How it was run: as §1
# ScSla1-D3 = molecular target: ScSla1-D3
# How it was run: as §1
# SpAbp1-D1 = molecular target: SpAbp1-D1
# How it was run: as §1
# SpBbc1 = molecular target: SpBbc1
# How it was run: as §1
# SpBzz1-D1 = molecular target: SpBzz1-D1
# How it was run: as §1
# SpBzz1-D2 = molecular target: SpBzz1-D2
# How it was run: as §1
# SpCyk3 = molecular target: SpCyk3
# How it was run: as §1
# SpHof1 = molecular target: SpHof1
# How it was run: as §1
# SpHof1-2 = molecular target: SpHof1-2
# How it was run: as §1
# SpHof1-3 = molecular target: SpHof1-3
# How it was run: as §1
# SpHse1 = molecular target: SpHse1
# How it was run: as §1
# SpLsb1 = molecular target: SpLsb1
# How it was run: as §1
# SpLsb4 = molecular target: SpLsb4
# How it was run: as §1
# SpMyo1 = molecular target: SpMyo1
# How it was run: as §1
# SpNbp2 = molecular target: SpNbp2
# How it was run: as §1
# SpPex13 = molecular target: SpPex13
# How it was run: as §1
# SpRvs167 = molecular target: SpRvs167
# How it was run: as §1
# SpSla1-D1-D2 = molecular target: SpSla1-D1-D2
# How it was run: as §1
# SpSla1-D3 = molecular target: SpSla1-D3
# How it was run: as §1
binder,measurement,setting,value
APERAVPILPPRNNV,SPOT peptide array binding signal intensity,AgAbp1,7.5
same,SPOT peptide array binding signal intensity,AgBbc1,160
same,SPOT peptide array binding signal intensity,AgBem1-D1,47.5
same,SPOT peptide array binding signal intensity,AgBzz1-D1,84.5
same,SPOT peptide array binding signal intensity,AgBzz1-D2,10.5
same,SPOT peptide array binding signal intensity,AgCyk3,9
same,SPOT peptide array binding signal intensity,AgFus1,≤ 0
same,SPOT peptide array binding signal intensity,AgHof1,11.5
same,SPOT peptide array binding signal intensity,AgHse1,24.5
same,SPOT peptide array binding signal intensity,AgLsb1,109
same,SPOT peptide array binding signal intensity,AgLsb4,2180
same,SPOT peptide array binding signal intensity,AgMyo5,≤ 0
same,SPOT peptide array binding signal intensity,AgNbp2,≤ 0
same,SPOT peptide array binding signal intensity,AgRvs167,87.8
same,SPOT peptide array binding signal intensity,AgSho1,≤ 0
same,SPOT peptide array binding signal intensity,AgSla1-D1-D2,≤ 0
same,SPOT peptide array binding signal intensity,AgSla1-D3,0.5
same,SPOT peptide array binding signal intensity,CaAbp1-D1,11
same,SPOT peptide array binding signal intensity,CaAbp1-D2,14
same,SPOT peptide array binding signal intensity,CaBbc1,418
same,SPOT peptide array binding signal intensity,CaBem1-D1,2
same,SPOT peptide array binding signal intensity,CaBzz1-D1,≤ 0
same,SPOT peptide array binding signal intensity,CaBzz1-D2,28.5
same,SPOT peptide array binding signal intensity,CaCyk3,42.5
same,SPOT peptide array binding signal intensity,CaFus1,24
same,SPOT peptide array binding signal intensity,CaHof1,3.5
same,SPOT peptide array binding signal intensity,CaHse1,7.25
same,SPOT peptide array binding signal intensity,CaLsb1,≤ 0
same,SPOT peptide array binding signal intensity,CaLsb4,2970
same,SPOT peptide array binding signal intensity,CaMyo5,≤ 0
same,SPOT peptide array binding signal intensity,CaNbp2,25
same,SPOT peptide array binding signal intensity,CaRvs167,414
same,SPOT peptide array binding signal intensity,CaRvs167-3,≤ 0
same,SPOT peptide array binding signal intensity,CaSho1,4
same,SPOT peptide array binding signal intensity,CaSla1-D1-D2,1
same,SPOT peptide array binding signal intensity,CaSla1-D3,≤ 0
same,SPOT peptide array binding signal intensity,ScAbp1,1.5
same,SPOT peptide array binding signal intensity,ScBbc1,4.25
same,SPOT peptide array binding signal intensity,ScBem1-D1,≤ 0
same,SPOT peptide array binding signal intensity,ScBzz1-D1,2.5
same,SPOT peptide array binding signal intensity,ScBzz1-D2,≤ 0
same,SPOT peptide array binding signal intensity,ScCyk3,5
same,SPOT peptide array binding signal intensity,ScFus1,≤ 0
same,SPOT peptide array binding signal intensity,ScHof1,32.5
same,SPOT peptide array binding signal intensity,ScHse1,≤ 0
same,SPOT peptide array binding signal intensity,ScLsb1,80.2
same,SPOT peptide array binding signal intensity,ScLsb2,18
same,SPOT peptide array binding signal intensity,ScLsb3,4520
same,SPOT peptide array binding signal intensity,ScLsb4,1710
same,SPOT peptide array binding signal intensity,ScMyo3,33.5
same,SPOT peptide array binding signal intensity,ScMyo5,2.75
same,SPOT peptide array binding signal intensity,ScNbp2,6
same,SPOT peptide array binding signal intensity,ScPex13,789
same,SPOT peptide array binding signal intensity,ScRvs167,966
same,SPOT peptide array binding signal intensity,ScSho1,91.5
same,SPOT peptide array binding signal intensity,ScSla1-D1-D2,34.5
same,SPOT peptide array binding signal intensity,ScSla1-D3,1
same,SPOT peptide array binding signal intensity,SpAbp1-D1,5.5
same,SPOT peptide array binding signal intensity,SpBbc1,0.5
same,SPOT peptide array binding signal intensity,SpBzz1-D1,81
same,SPOT peptide array binding signal intensity,SpBzz1-D2,≤ 0
same,SPOT peptide array binding signal intensity,SpCyk3,13
same,SPOT peptide array binding signal intensity,SpHof1,3
same,SPOT peptide array binding signal intensity,SpHof1-2,8
same,SPOT peptide array binding signal intensity,SpHof1-3,20.8
same,SPOT peptide array binding signal intensity,SpHse1,2.5
same,SPOT peptide array binding signal intensity,SpLsb1,83.8
same,SPOT peptide array binding signal intensity,SpLsb4,3550
same,SPOT peptide array binding signal intensity,SpMyo1,926
same,SPOT peptide array binding signal intensity,SpNbp2,≤ 0
same,SPOT peptide array binding signal intensity,SpPex13,2
same,SPOT peptide array binding signal intensity,SpRvs167,1250
same,SPOT peptide array binding signal intensity,SpSla1-D1-D2,≤ 0
same,SPOT peptide array binding signal intensity,SpSla1-D3,≤ 0
